These results are taken from PubChem BioAssay (Tox21).

SMILES strings stand for the structures. Results filed as inconclusive are left out. A number with no mark means an inactive call. Active and inactive are the calls of the source. Calls come from the whole dose curve; as a rule, active = well fitted cell-killing curve with a large enough effect in the repeat runs; inconclusive = weak or mixed curves, or effect the other way; inactive = flat fitted curve, though single readings scatter.

Assay [1] is described as follows: cAMP Responsive Elements (CRE) small molecule antagonists, cell-based qHTS assay: qHTS cell viability counter screen (AID 2060913). Note: nearly all actives have a fitted effect of over 40% in size. Note: potency is the fitted concentration of half-maximal effect. The method in brief:
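CRE-bla HEK293T cells (2,000/well, 18 h) given compound plus NKH477 0.25 uM final for 3 h at 37C; viability counter-screen by CellTiter-Glo luminescence in same wells after 30 min.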
(In qHTS, concentration-response curves come from the screen itself.)

Assay [2] is described as follows: cAMP Responsive Elements (CRE) small molecule agonists, cell-based qHTS assay: qHTS cell viability counter screen (AID 2060914). Note: nearly all actives have a fitted effect of over 50% in size. The procedure, abridged:
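Luminescence read-out (CellTiter-Glo, 30 min RT) of ATP-based viability in CRE-bla HEK 293T cells, run in the same wells as the β-lactamase reporter assay after 3 h compound treatment at 37 °C.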
% is set by controls: 0 for no effect and ±100 for the full control effect.

With `CCCc1c2oc(C(=O)O)cc(=O)c2cc2c(=O)cc(C(=O)O)n(CC)c12`, the Potency entry in assay [1] and in assay [2] was “inactive” each time.

As for `CC1CC(OC(=O)C(O)c2ccccc2)CC(C)(C)N1C` (stereo unspecified), the Potency entry in assay [1] and in assay [2] was “inactive” each time.

For `Oc1ccc(-c2ccc(O)cc2)cc1`, the Potency entry in assay [1] and in assay [2] was “inactive” throughout.

Consider `CC(C)C(=O)OC/C=C/c1ccccc1`, for which the Potency entry in assay [1] and in assay [2] was “inactive” in each case.

As for `CCCCCCn1c(=O)c2c(ncn2C)n(C)c1=O`, the Potency entry in assay [1] and in assay [2] was “inactive” in each case.

For the compound `COCC(=O)O`, the Potency entry in assay [1] and in assay [2] was “inactive” in each case.

In the case of `CCOC(=O)[C@H](CCc1ccccc1)N[C@@H](C)C(=O)N1C(=O)N(C)C[C@H]1C(=O)O`, the Potency entry in assay [1] and in assay [2] was “inactive” each time.

For the compound `CC(O)c1ccccc1` (stereo unspecified), the Potency entry in assay [1] and in assay [2] was “inactive” each time.

On to `CC1(c2ccccc2)OC(C(=O)O)=CC1=O` (stereo unspecified), for which the Potency result in assay [1] and in assay [2] was “inactive” each time.

`CN1CCN(C)CC1`: the Potency entry in assay [1] and in assay [2] was “inactive” throughout.

For the compound `NCCCCCCNCCCCCCN`, the Potency entry in assay [1] and in assay [2] was “inactive” throughout.

`CNC(=O)N(c1ccccc1)c1ccccc1`: the Potency entry in assay [1] and in assay [2] was “inactive” each time.

`CCC(=O)OC/C=C/c1ccccc1`: the Potency result in assay [1] and in assay [2] was “inactive” in each case.

In the case of `CN(C)CCOC(c1ccccc1)c1ccccc1`, the Potency result in assay [1] and in assay [2] was “inactive” throughout.

As to `NS(=O)(=O)c1cc2c(cc1Cl)NCNS2(=O)=O`, the Potency result in assay [1] and in assay [2] was “inactive” each time.

Consider `O=C(Cl)c1cccc(C(=O)Cl)c1`, for which the Potency result in assay [1] and in assay [2] was “inactive” throughout.

`COc1cc(C(=S)N2CCOCC2)ccc1O`: the Potency entry in assay [1] and in assay [2] was “inactive” in each case.

With `O=[N+]([O-])c1cc(N(CCO)CCO)ccc1NCCO`, the Potency entry in assay [1] and in assay [2] was “inactive” throughout.

Regarding `O=C(O)O`, the viability change, negative = cytotoxic in assay [1] was 7.81% [at 8.39 µM]. Moreover, the activity change, negative = cytotoxicity in assay [2] is -5.94% [at 8.39 µM].

`C[C@@H]1[C@H](O)[C@@H](C)/C=C/C=C\C=C\C=C\C=C\C=C\C=C\[C@H](O[C@@H]2O[C@H](C)[C@@H](O)[C@H](N)[C@@H]2O)C[C@@H]2O[C@](O)(C[C@@H](O)C[C@@H](O)[C@H](O)CC[C@@H](O)C[C@@H](O)CC(=O)O[C@H]1C)C[C@H](O)[C@H]2C(=O)O` (stereo in doubt): the Potency entry in assay [1] and in assay [2] was “inactive” throughout.

As to `CC(C)N=C=NC(C)C`, the Potency result in assay [1] and in assay [2] was “inactive” throughout.

With `O=P(O)(O)Oc1ccccc1`, the Potency entry in assay [1] and in assay [2] was “inactive” throughout.

In the case of `CC(O)COCC(C)O` (stereo unspecified), the Potency result in assay [1] and in assay [2] was “inactive” in each case.

For `CCc1ccccc1`, the Potency entry in assay [1] and in assay [2] was “inactive” each time.

As to `CN(C)c1ccc(Cc2ccc(N(C)C)cc2)cc1`, the Potency result in assay [1] and in assay [2] was “inactive” each time.

On to `O=C[C@@H](O)[C@H](O)[C@H](O)CO`, for which the Potency entry in assay [1] and in assay [2] was “inactive” in each case.

On to `CCCCCCCCCCCCCCCCCC(=O)OCC(CC)CCCC` (stereo unspecified), for which the Potency entry in assay [1] and in assay [2] was “inactive” each time.

In the case of `CN1C(C(=O)Nc2ccccn2)=C(O)c2ccccc2S1(=O)=O`, the Potency result in assay [1] and in assay [2] was “inactive” each time.

For `CCOC(=O)c1ccccc1`, the Potency result in assay [1] and in assay [2] was “inactive” in each case.

As for `CCN(CC)CCNC(=O)c1ccc(NC(C)=O)cc1`, the Potency result in assay [1] and in assay [2] was “inactive” in each case.

With `CCN(CCC#N)c1ccc(N=Nc2ccc([N+](=O)[O-])cc2)cc1`, the Potency result in assay [1] and in assay [2] was “inactive” throughout.

On to `CC(Cl)C(Cl)Cl` (stereo unspecified), for which the Potency result in assay [1] and in assay [2] was “inactive” each time.

For `Cc1ccc(S(=O)(=O)O)cc1C`, the Potency result in assay [1] and in assay [2] was “inactive” in each case.

Consider `CC(CC(C#N)(c1ccccc1)C(C)C)N(C)C` (stereo unspecified), for which the Potency entry in assay [1] and in assay [2] was “inactive” in each case.

With `c1ccc(Oc2ccccc2)cc1`, the Potency result in assay [1] and in assay [2] was “inactive” each time.

Consider `CC(C)(C)C1CCCCC1=O` (stereo unspecified), for which the Potency result in assay [1] and in assay [2] was “inactive” throughout.

For `CC(=O)c1ccc2ccccc2c1`, the Potency entry in assay [1] and in assay [2] was “inactive” throughout.

Regarding `COC(=O)c1cc(Cl)ccc1[N+](=O)[O-]`, the Potency entry in assay [1] and in assay [2] was “inactive” in each case.

With `CCOCCOCCOC(C)=O`, the Potency entry in assay [1] and in assay [2] was “inactive” throughout.

On to `CC[N+]1(CC)CCC(=C(c2ccccc2)c2ccccc2)C1C` (stereo unspecified), for which the Potency result in assay [1] and in assay [2] was “inactive” each time.

Regarding `Cc1ccc(OC(=O)c2ccccc2O)cc1`, the Potency entry in assay [1] and in assay [2] was “inactive” in each case.

`NC(=O)CC[C@@H](N)C(=O)O`: the Potency entry in assay [1] and in assay [2] was “inactive” throughout.

Take `Cc1ccc2c(c1)C(=O)OC2=O`: the Potency entry in assay [1] and in assay [2] was “inactive” in each case.

Regarding `CCOC(=O)Nc1ccc2c(c1)N(C(=O)CCN1CCOCC1)c1ccccc1S2`, the Potency result in assay [1] and in assay [2] was “inactive” each time.

Take `C/C=C(\C)C=O`: the Potency entry in assay [1] and in assay [2] was “inactive” each time.

As to `C=C(C)C(=O)OCC(C)O` (stereo unspecified), the Potency result in assay [1] and in assay [2] was “inactive” in each case.

As to `CCN(CC)c1ccc2c(-c3ccccc3C(=O)O)c3ccc(=[N+](CC)CC)cc-3oc2c1`, the Potency entry in assay [1] and in assay [2] was “inactive” each time.

In the case of `CCCCCCOc1cc(C)c(O)c(C)c1C`, the Potency in assay [1] was 55.1 µM (active). In assay [2], the Potency entry was “inactive”.

With `COc1ccc(C)cc1N`, the Potency result in assay [1] and in assay [2] was “inactive” each time.

In the case of `CCCOC(=O)CCCCC(=O)OCCC`, the Potency entry in assay [1] and in assay [2] was “inactive” in each case.

On to `O=C(O)c1ccc(S(=O)(=O)N(Cl)Cl)cc1`, for which the Potency result in assay [1] and in assay [2] was “inactive” in each case.

Take `CCCCCCCCCCCCCCCC(=O)OC/C=C(C)/C=C/C=C(C)/C=C/C1=C(C)CCCC1(C)C`: the Potency entry in assay [1] and in assay [2] was “inactive” throughout.

Consider `CCCOc1ccc(C(=O)OCCN(CC)CC)cc1N`, for which the Potency entry in assay [1] and in assay [2] was “inactive” throughout.

On to `CN1CCCCC1CCN1c2ccccc2Sc2ccc(S(C)=O)cc21` (stereo unspecified), for which the Potency entry in assay [1] and in assay [2] was “inactive” each time.

As for `Sc1nc(S)nc(S)n1`, the Potency result in assay [1] and in assay [2] was “inactive” throughout.

For `CC1=C(CC(=O)O)c2cc(F)ccc2/C1=C\c1ccc(S(C)=O)cc1` (stereo unspecified), the Potency entry in assay [1] and in assay [2] was “inactive” throughout.

Turning to `O=C(O)c1cc(C(=O)O)cc([N+](=O)[O-])c1`, the Potency entry in assay [1] and in assay [2] was “inactive” throughout.

As for `COC(=O)CC(=O)C(C)(C)C`, the Potency entry in assay [1] and in assay [2] was “inactive” throughout.
